Laboratory results: PubChem BioAssay AID624491 (Broad Institute, 2012)
The whole screen tested about 1,800 compounds, of which about 1,400 (78%) were called active. About 2% were inconclusive and are not listed.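 The calls were made as follows: active = fitted curve crossing a set activation limit at or below the highest valid dose tested; inconclusive = flat fit at 30 to 70% activation, or poor fit; inactive = the rest, including signal decreases.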 The set was probably picked from earlier hits. Only a sample is shown. Entries with a potency or affinity are not part of this list.

Assay: blockers of NLG process in reporter cells – D54 ERlucT cells, luminescence, cherry-picks, dose response (AID 624491);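 also: signal gain reflects blocked N-linked glycosylation of a luciferase reporter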
Conditions: D54 ERlucT glycosylation luciferase reporter, 24 h, 100% = twice neutral-control luminescence; series mostly up to 19.5 µM; activation (NLG inhibition): at the top concentration

Activation (NLG inhibition), inactive:
COc1ccc(NC(=O)C2Cc3c(-c4ccc5c(c4)OCO5)ccnc3O2)cc1 (configuration not stated) -4.2%
O=C(O)c1ccccc1OC(C(=O)Nc1cc(Cl)cc(Cl)c1)c1ccccc1 (configuration not stated) 173%
CCOc1cc(S(=O)(=O)NCc2ccc(OC)cc2)c(OCC)cc1-n1cnnn1 74.3%
CCOc1ccc2c(c1)C(=NNC(=O)c1ccncc1)c1cc(OCC)ccc1-2 12.9%
O=C(Nc1cccc(C(F)(F)F)c1)c1sc(Cl)nc1C(F)(F)F 6.11%
Cc1cc(O)c(NC(=O)c2cc([N+](=O)[O-])ccc2Cl)cc1C 41.7%
O=C(Cc1cccs1)NCCS(=O)(=O)N1CCN(c2ccccc2F)CC1 31.5%
CCc1ccc(NC(=O)Cn2c(=O)n(CCC(=O)NC3CCN(Cc4ccccc4)CC3)c(=O)c3ccccc32)cc1 133%
CCCn1c2ccccc2c2cnn(CC(=O)NC3CCCC(C)C3C)c(=O)c21 (configuration not stated) 9.84% [at 5 µM]
CNC(=O)COC(=O)c1ccccc1C(=O)c1ccc(Cl)c([N+](=O)[O-])c1 11% [at 1.2 µM]
COc1ccc(CN(C(=O)c2ccc(CN3CCOCC3)o2)C(C(=O)NCC2CCCO2)c2ccc(F)cc2)cc1 (configuration not stated) 2.01%
O=C1OC(c2ccc(F)cc2)CC1CN1CCOCC1 (configuration not stated) 13.6%
Nc1c(C(=O)c2ccccc2)sc2nsc(SCCN3CCOCC3)c12 28.1%
COC(=O)Nc1ccc(S(=O)(=O)N2CCCc3ccccc32)cc1 -4.31%
CCOc1ccc2[nH]c(=O)c(CN(Cc3ccc(F)cc3)C(=O)c3ccco3)cc2c1 31.5%
O=C(N/N=C/c1cccnc1)c1cc(-c2ccc(Br)cc2)nc2ccccc12 9.58%
CC1Nc2ncnc(N3CCc4ccccc4C3)c2N(Cc2ccc(Br)cc2)C1=O (configuration not stated) 41.9%
COc1ccc(CN2C(=O)C(C)Nc3ncnc(N4CCc5ccccc5C4)c32)cc1 (configuration not stated) 6.37%
Cc1cccc2[nH]c3c(N4CCC5(CC4)OCCO5)ncnc3c12 23.9%
COc1ccc(Cn2c(=O)c3[nH]cnc3n(-c3ccccc3C)c2=O)cc1 41.5%
O=C(Nc1ccccc1)N1CCC(c2nc(-c3ccc(S(=O)(=O)N4CCOCC4)cc3)no2)CC1 17.9%
COc1cc(/C=C/C(=O)c2ccc(Cl)s2)cc(OC)c1O 11.1%
COc1ccc(/C=C/C(=O)c2ccc3c4c(cccc24)CC3)cc1 41.7%
COc1cc(O)c(C(=O)/C=C/c2ccccc2)c(OC)c1 18.2%
CN1C/C(=C\c2ccc(N3CCOCC3)cc2)C(=O)/C(=C/c2ccc(N3CCOCC3)cc2)C1 -8.7%
COc1ccc(/C=C2\CN(Cc3ccccc3)C/C(=C\c3ccc(OC)cc3)C2=O)cc1 -8.86%
CCOc1ccc(/C=C/C(=O)c2ccccc2)cc1OC 28.2%
COc1ccc(C(=O)/C=C/c2ccc(OC3CSC3)cc2)cc1OC 55.4%
COc1ccc(C2=Nn3c(nnc3-c3ccco3)SC2)cc1 68.5%
COc1ccc(C2=Nn3c(nnc3-c3ccc(OC)cc3)SC2)cc1 7.21%
COc1ccc(OC)c(-c2nnc3n2N=C(c2ccc(OC)c(OC4CCCC4)c2)CS3)c1 -3.46%
COc1ccc2nc(-c3ccco3)c(-c3ccco3)nc2c1 2.38%
O=S1(=O)C=CC(Nc2cccc(Cl)c2)C1 (configuration not stated) 19.2%
O=C(CSc1nc2nc(-c3cccs3)cc(C(F)(F)F)c2c(=O)[nH]1)C(F)(F)F 36.6%
Cc1ccc(C)n1-c1ccc(C(=O)/C=C/N(C)C)cc1 5.31%
Cc1ccc(-c2cc(NC(=O)CCl)n(-c3ccccc3)n2)cc1 -70.1%
CCOc1ccccc1NC(=O)Cn1nnc(C(=O)NCc2ccc3c(c2)OCO3)c1N 46.6%
COc1cc(Cl)c(C)cc1NC(=O)CN1CCN(C(=O)C2CC2)CC1 21.3%
COc1ccc(NC(=O)C2Cc3c(-c4cccc(C(C)=O)c4)ccnc3O2)cc1 (configuration not stated) 16.6%
CCNC(=O)COc1ccc(/C=C2\COc3ccccc3C2=O)cc1OC 19.8% [at 5 µM]
CN(Cc1ccc(Cl)s1)C(=O)CCl -17.1%
CCN(CC(=O)NCc1ccc(F)cc1)C(=O)/C=C/c1ccc(OC)c(S(=O)(=O)NC(C)C)c1 40%
CN1C(=O)c2cccc3c(S(=O)(=O)Nc4ccccc4F)ccc1c23 52.8%
CCN(CC)CCCNC(=O)c1cc2c(=O)n(CC)c3ccccc3c2s1 21.5%
COc1cc(C2=NOC(C(=O)NCc3cccs3)C2)cc(OC)c1OC (configuration not stated) 26.4%
CCOC(=O)Nc1c2ccccc2nc2ccccc12 62.4%
O=C(O)c1ccc(CN2C(=O)c3cccc4c([N+](=O)[O-])ccc(c34)C2=O)cc1 -46.8%
Cc1noc(C)c1COc1ccc(C(=O)NNC(=O)c2ccccc2)cc1 44.8%
CC[C@@]1(c2ccccc2OC)ON(c2ccccc2C(F)(F)F)C1=O 10.9%
COc1cccc(C(=O)Nc2ncc3c(n2)CC(c2ccc(OC)cc2OC)CC3=O)c1 (configuration not stated) 37.5%
COc1ccccc1C1=NOC(COc2ccc3c(C)cc(=O)oc3c2)C1 (configuration not stated) 33.4%
Cc1nc2c3cc(F)ccc3n(CCN3CCCCC3)c2s1 35.5%
NNC(=O)c1ccc2nc(-c3ccc(Br)cc3)cn2c1 610%
Cc1ccc(-c2cc(C(=O)N/N=C/c3c[nH]c4ccccc34)[nH]n2)cc1 30.9%
COc1ccc(CCn2c(=N)c(C(=O)NC3CCCC3)cc3c(=O)n4ccccc4nc32)cc1OC 55.9%
COc1cc2cc(C(c3nnnn3C(C)(C)C)N3CCc4ccccc4C3)c(=O)[nH]c2cc1OC (configuration not stated) 18%
Cc1cccc(N2CCN(C(=O)c3ccc(Cl)c(S(=O)(=O)NCc4ccco4)c3)CC2)c1C 29.6%
C=CCN(CC=C)C(=O)CN1C(=O)NC(C)(c2ccc3cc(OC)ccc3c2)C1=O (configuration not stated) 3.96% [at 5 µM]
NC(=O)/C=C\C(=O)Nc1cccc(C(F)(F)F)c1 -15.6%
O=S(=O)(Nc1cccc2cccnc12)c1ccc(S(=O)(=O)N2CCCC2)cc1 -10.1%
CCN(CC)C(=O)CSc1nc2c(sc(=S)n2-c2ccccc2)c(=O)n1Cc1ccco1 10.5%
Cc1cc(NC(=O)CSc2nc(C3CC3)nc3sc(C)c(C)c23)no1 17.8%
COc1ccc(N(CC(=O)Nc2cc(Cl)ccc2OC)S(=O)(=O)c2c(C)noc2C)cc1 15.9%
Cc1cc(Br)ccc1NC(=O)CCCOc1cc(=O)n(C)c2ccccc12 30.6%
N#Cc1c(NC(=O)c2cnccn2)sc2c1CCCC2 6.08%
O=c1cc(N=Nc2ccc(Cl)cc2)[nH]c(=O)[nH]1 34.3% [at 5 µM]
CCCCCCCCn1c2c(c(=N)c3c1CCC3)CCCC2 73.5%
CCOC(=O)c1ccc(-c2ccc(/C=N/NC(=O)CN(c3cccc(C)c3)S(C)(=O)=O)o2)cc1 212%
O=C(N/N=C\c1ccc([N+](=O)[O-])o1)c1cncc(Br)c1 -28.4%
CC1c2cc3c(cc2CCN1C(=O)c1ccc(Br)cc1)OCCCO3 (configuration not stated) 40%
COc1cc2c(cc1OC)C(C)N(C(=O)Nc1ccccc1)CC2 (configuration not stated) 17.2%
Nc1nonc1-c1nc2ccccc2n1CC(=O)N/N=C\c1ccc(-c2ccc(Cl)cc2)o1 70.3%
Nc1nonc1-c1nc2ccccc2n1Cc1ccccc1 30%
CCOc1cccc2sc(Nc3nc4ccc(NC(C)=O)cc4s3)nc12 29.5%
Oc1ccc(NCc2ccccc2OCc2ccccc2)cc1 24.1%
CCc1cccc(CC)c1NC(=O)CN1C2CCCC1CC(NC(=O)Nc1cccc(OC)c1)C2 (configuration not stated) 119%
Cc1cc(NCCCN(C)C)n2c(nc3ccccc32)c1C#N 23%
CC1Cc2ccccc2N1C(=O)CSc1nn2c(=O)c(C(C)(C)C)nnc2s1 (configuration not stated) 30.3%
COc1ccc(OC)c(N(CC(=O)Nc2cccnc2)S(=O)(=O)c2ccc(C)cc2)c1 38.7%
COCC(=O)OC/C(O)=C(\C#N)c1nc2ccccc2[nH]1 -48.3%
CC(C)Oc1ccc(C(=O)Nc2ccc3c(c2)n(C)c(=O)n3C)cc1 4.1% [at 5 µM]
O=C(Nc1cccc2ccccc12)c1ccc([N+](=O)[O-])o1 -36%
O=C(NC1CCCC(C(F)(F)F)C1)c1ccc([N+](=O)[O-])o1 (configuration not stated) -15.2%
O=C(Nc1ccc(N2CCCC2)c(Cl)c1)c1ccc([N+](=O)[O-])o1 -78.1%
CCn1cc([N+](=O)[O-])c(C(=O)Nc2nc(-c3ccc(C)c(C)c3)c(C)s2)n1 57.7%
O=C(Nc1nc2ccccc2s1)c1ccc([N+](=O)[O-])o1 3.59%
O=C(NC(=S)Nc1cccc(S(=O)(=O)NC2=NCCC2)c1)c1cc(-c2ccco2)nc2ccccc12 23.7%
COc1ccc(/C=C2\COc3ccccc3C2=O)cc1OC -3.49%
C[C@H](CO)N1C[C@H](C)[C@@H](CN(C)Cc2ccccc2)Oc2ccc(NC(=O)CCCCCC(=O)Nc3ccccc3N)cc2C1=O 4.91% [at 5 µM]
O=C(NC1CCCCC1)C(c1cccnc1)N(C(=O)CCl)c1cccc(Cl)c1 (configuration not stated) -94.9%
COc1ccc(N(C(=O)CCl)C(C(=O)NC2CCCCC2)c2cccnc2)cc1 (configuration not stated) -95.5%
CC(=O)Cn1ncc(Br)c(Br)c1=O -52.5%
CCN1/C(=C/c2sc(-c3ccccc3C)c[n+]2C)Sc2ccccc21 -9.29%
CCOC(=O)c1c(NC(=O)CCl)sc(C(=O)N(CC)CC)c1C 5.73%
COc1ccc(C(=O)/C=C/Sc2nc3ccccc3o2)cc1 5.52%
CCOc1ccc(N(C)S(=O)(=O)c2ccc(-c3cc(C)no3)s2)cc1 39.3%
Cc1cccc(N(C)S(=O)(=O)c2ccc(-c3cc(C)no3)s2)c1 32.2%
O=C1c2ccccc2-c2n[nH]c(=O)c3ccc(N4CCCCC4)c1c23 41.3%
CCn1ncc(C2=NOC(C(=O)NCc3ccc(Cl)cc3)C2)c1C (configuration not stated) 20.7%
COc1cc(C2=NOC(C(=O)NCc3ccc(F)cc3)C2)cc(OC)c1OC (configuration not stated) 13.2%
O=C(NCc1ccc(OC(F)(F)F)cc1)C1CC(c2ccc(C(F)(F)F)cc2)=NO1 (configuration not stated) 5.51%
COc1cccc(S(=O)(=O)Nc2ccc3c(c2)[C@@H]2C[C@@H](CC(=O)NCc4ccc(Cl)cc4)O[C@@H](CO)[C@@H]2O3)c1 21.2%
